JMJD2A Tudor: JMJD2A Tudor domain (human) inhibition; hit rate 4.4% among 390,000; AlphaScreen JMJD2A-Tudor / H3K4me3 peptide binding; Potency, µM (highest dose often 114 µM), most hits filed as inhibitors; O75164; note: nearly all actives have a fitted effect of over 50% in size
HP1b chromo inh: inhibitors of HP1-beta chromodomain binding to methylated histone tails; AlphaScreen HP1-beta / biotin-H3K9me3 peptide binding; Potency, µM (series often up to 114 µM), hits mostly inhibitors; P83916; hit rate 0.56% among 390,000; note: nearly all actives have a fitted effect of over 70% in size
Target sequence (P83916 whole entry, looked up): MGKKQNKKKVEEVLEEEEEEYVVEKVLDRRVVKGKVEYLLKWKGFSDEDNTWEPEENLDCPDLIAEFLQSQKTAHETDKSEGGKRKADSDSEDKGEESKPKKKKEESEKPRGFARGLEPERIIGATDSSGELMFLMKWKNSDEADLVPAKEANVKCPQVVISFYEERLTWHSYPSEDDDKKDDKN
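Compound inhibition of the preformed complex between 50 nM HP1-beta and 50 nM biotinylated H3K9me3 peptide was read by AlphaScreen. Buffer was PBS pH 7.4 with 0.01% Tween-20. Incubations ran 30 min at room temperature, with 10 ug/mL donor/acceptor beads.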
L3MBTL1 inh: blocks human L3MBTL1 | Q9Y468 | AlphaScreen L3MBTL1–H3K9me1 peptide binding | Potency, µM (series often up to 57.1 µM), usual class: inhibitors | hit rate 0.66% among 230,000; note: nearly all actives have a fitted effect of over 60% in size
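Read-out is AlphaScreen signal from streptavidin donor and nickel chelate acceptor beads (10 ug/mL final each) bridging L3MBTL1 (50 nM) and biotinylated K9-monomethylated H3(1-15) peptide (75 nM), after 30 min compound exposure at room temperature.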
G9a block: blocks human histone lysine methyltransferase G9a | hit rate 8.8% among 350,000 | Potency, µM (highest dose often 102 µM), most hits filed as inhibitors | G9a H3K9 monomethylation, AlphaScreen, 2 h; note: nearly all actives have a fitted effect of over 75% in size
Target sequence (Q96KQ7 913-1193 limits assumed): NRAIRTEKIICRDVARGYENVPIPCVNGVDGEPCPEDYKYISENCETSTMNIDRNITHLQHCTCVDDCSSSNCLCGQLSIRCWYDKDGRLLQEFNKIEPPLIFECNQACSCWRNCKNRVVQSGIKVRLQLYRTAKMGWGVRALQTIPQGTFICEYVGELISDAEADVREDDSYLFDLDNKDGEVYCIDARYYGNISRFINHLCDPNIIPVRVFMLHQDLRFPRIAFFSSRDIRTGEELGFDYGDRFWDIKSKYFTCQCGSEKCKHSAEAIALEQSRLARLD
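G9a (20 nM) was preincubated 15 min with compound, then reacted 2 h at room temperature with 500 nM biotin-H3K9 peptide and 20 µM SAM. Monomethyl-H3K9 detected by AlphaScreen using anti-H3K9me1 antibody.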
Sfp inh: Sfp phosphopantetheinyl transferase inhibition; Potency, µM, most hits filed as inhibitors; Biochemical Sfp PPTase activity, qHTS; Q9F4F7; hit rate 3.5% among 310,000;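 note: the enzyme is Sfp with the accession as filed and its product quenches rhodamine fluorescence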
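Fluorescence-quenching assay: 15 nM Sfp-PPTase preincubated 15 min at room temperature with compound, then 5 uM rhodamine-CoA and 12.5 uM BHQ-2-labelled YbbR peptide added. Fluorescence (ex 525/em 598 nm) read at start and after 30 min; difference gives rate.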
BAZ2B inh: BAZ2B (human) inhibition | AlphaScreen BAZ2B-H3K14Ac peptide displacement | Q9UIF8 | hit rate 4.4% among 360,000 | Potency, µM (highest dose often 114 µM), usual class: inhibitors | AID 504333; note: nearly all actives have a fitted effect of over 60% in size
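AlphaScreen luminescence quantifies BAZ2B engagement of H3K14Ac peptide; the protein and biotinylated peptide are both at 50 nM final, buffer PBS pH 7.4 with 0.01% Tween-20, all steps at room temperature.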
Hits are given with their value; – = inactive; ? = inconclusive; · = not tested or not shown; ! = repeats disagree; [ ] = another dose, or the depositor's remark. An excerpt weighted towards active compounds, which were near 12% of everything screened. Calls come from the whole dose curve; as a rule, active = well fitted curve in the direction sought with a large enough effect; inconclusive = small, poorly fitted or top-dose-only effect, or another doubt; inactive = no such curve, though single readings can be large; an effect the other way counts as inactive or inconclusive.

SMILES	JMJD2A Tudor	HP1b chromo inh	L3MBTL1 inh	G9a block	Sfp inh	BAZ2B inh
CC(=O)Nc1ccc(NC(=O)CCc2nc3cccnc3n2Cc2cccs2)cc1	–	–	·	–	·	–
Cc1ccc(S(=O)(=O)Nc2cc(NC(=O)CN3CCOCC3)ccc2Cl)cc1	–	–	–	?	–	79.4µM
Cn1cccc1/C=N/NC(=O)c1ccccn1	?	–	·	3.2µM	79µM	35µM
CCOc1ccc(NC(=O)CN(C)Cc2cc(=O)n3c(-c4ccccc4)csc3n2)cc1OCC	–	–	?	50µM	–	?
CCOC(=O)c1c(NC(=O)c2cc(-c3cccc(Cl)c3)on2)sc(C)c1C	–	–	·	12.6µM	·	–
COc1cccc(-c2nn(-c3ccccc3)cc2CN(C)Cc2c(C)nc3ccccn23)c1	56µM	–	–	?	56µM	–
Cc1cccn2c(=O)c3cc(C(=O)NCCc4ccccc4)c(=N)n(Cc4ccco4)c3nc12	–	–	·	–	32µM	–
O=c1cc(CO)oc(C(Nc2ccccn2)c2ccc(C(F)(F)F)cc2)c1O (stereo unspecified)	–	–	–	1.58µM	?	–
N#CC1=C2N=C(N)c3c(sc4c3CCCCC4)N2C2=C(C(=O)CCC2)C1c1ccccc1 (stereo unspecified)	?	–	–	–	–	44.7µM
Cc1nc(NC2CCCCC2)c2nc(-c3ccccc3)n(CCN3CCCCC3)c2n1	·	·	·	·	–	·
O=C1c2ccccc2C(=O)N1c1cccc2cnccc12	–	·	·	·	·	·
NC(=O)c1c(NC(=O)c2ccncc2)sc2c1CCCC2	–	–	·	?	–	–
NC(=S)Cc1nc2n(n1)Cc1ccccc1-2	25.1µM	–	·	3.98µM	56.2µM	–
Cn1c2ccccc2c2nnc(SCC(=O)Nc3cccc(O)c3)nc21	–	–	–	71µM	–	–
O=C(O/N=C1\CCCCC1c1ccc([N+](=O)[O-])cc1[N+](=O)[O-])c1c(F)cccc1F (stereo unspecified)	44.7µM	–	?	39.8µM	?	?
O=C(Oc1cccc2c(O)cccc12)c1ccccc1Cl	–	–	·	·	·	·
COc1cccc(NC(=O)CN(C)C(=O)c2ccc(N3CCCCC3)c([N+](=O)[O-])c2)c1	?	–	–	–[12.7 µM]	·	?
COc1cc(OC)c(OC)cc1/C=N/Nc1nc2ccccc2[nH]1	–	–	–	–	–	–
c1csc(C2Nc3cccc4cccc(c34)N2)c1	–	?	–	?	?	?
CCCCCCC1(C)NC(=O)N(C(C)C(=O)Nc2ccc(N3CCOCC3)cc2)C1=O (stereo unspecified)	–	–	–	–[12.7 µM]	·	–
O=C(O)c1cccc(CN2C(=O)S/C(=C/c3cccc([N+](=O)[O-])c3)C2=O)c1	–[11.4 µM]	–	·	?	70.8µM	–
COC(=O)c1ccc2c(c1)C(C)(C)C(/C=C/c1ccc(O)cc1)=[N+]2C	50µM	?	–	7.1µM	45µM	28µM
CC(Sc1nc(=O)cc(N)n1CCc1ccccc1)C(=O)Nc1ccc(Cl)cc1 (stereo unspecified)	–	–	·	–	·	–
CC(=O)Nc1ccc(NC(=O)C(C)OC(=O)C2(c3ccc(F)cc3)CCCC2)cc1 (stereo unspecified)	–	–	·	–	–	–
O=C1OCCC1Sc1nnc(-c2ccc(Cl)cc2)n1Cc1ccccc1 (stereo unspecified)	–	–	–	11µM	–	–
SMILES	JMJD2A Tudor	HP1b chromo inh	L3MBTL1 inh	G9a block	Sfp inh	BAZ2B inh
CCOc1ccc2c(c1)[N+](C)(C)C(C)(C)C=C2C	18µM	–	–	?	–	–
O=C(Cn1nc(-c2ccco2)ccc1=O)Nc1cc(Cl)ccc1Cl	–	–	·	·	44.7µM	–
CCC(=O)Nc1ccc2c(c1)ncn2C	–	–	–	–	–	–
COc1cccc(OC)c1C(=O)NC(C)CCc1ccccc1 (stereo unspecified)	–	–	–[2.29 µM]	–[0.501 µM]	–	–
Cc1ccc(Nc2nnc(SCC(=O)Nc3ncc(C(F)(F)F)cc3Cl)s2)cc1	–	–	–	7.1µM	–	–
CSCCC(NC(=O)c1ccccc1Cl)C(=O)NC1CCN(Cc2ccccc2)CC1 (stereo unspecified)	–	–	·	1.6µM	–	–
c1ccc(-n2cnc3cc(NCc4ccncc4)ccc32)cc1	56.2µM	–	–	?	–	?
Cc1ccc(CNC(=O)CCCn2c(=O)c3ccccc3n(CC(=O)C(C)(C)C)c2=O)cc1	–	–	·	–	·	–
CCN(CC)CCN(C(=O)c1ccc2c(c1)OCCO2)c1nc2cc3c(cc2s1)OCO3	?	–	·	–	–	–
S=C(Nc1ccc(Nc2ccccc2)cc1)Nc1ccccn1	20µM	?	–	10µM	–	16µM
Cc1cccc(NC(=O)Cn2c(=O)c3cccn3c3ccccc32)c1C	–	–	·	–	·	–
CCCCC(=O)Nc1cc2nn(-c3ccc(OCC)cc3)nc2cc1C	–	–	·	–	·	–
O=C(Nc1ccc(S(=O)(=O)Nc2ncccn2)cc1)C1=COCCO1	–	–	–	32µM	·	–
CCOC(=O)CC(=O)Nc1ccc(Br)cc1C(=O)O	56.2µM	–	–	?	–	–
Cc1cc(C)c(C)c(OCCOCCNCc2ccccc2)c1	79.4µM	–	–	?	–	?
CCc1nc2ccc(C(=O)N(C)CC(=O)Nc3ccc(Cl)c(C(F)(F)F)c3)cc2nc1CC	–	–	–	–[0.501 µM]	·	?
C=C(C)C(=O)OCC1CN2C(CCC(C)C2c2ccc(Br)cc2)C(=O)O1 (stereo unspecified)	·	·	·	·	–	·
COc1ccc2cc(CNc3ccc(OC)c(OC)c3)c(=O)n(CC(=O)Nc3ccc(C)cc3)c2c1	–	–	·	2.8µM	·	–
O=C1c2cccc(O)c2C(=O)c2c(O)cccc21	·	·	–	7.9µM	28µM!	?
Cc1ccc(C)c(N(C)C(=O)c2cc3c(s2)-c2ccccc2OC3)c1	–	–	·	–	·	–
COc1ccc(C/C(C)=N/NC(=S)Nc2ccc(C(C)C)cc2)cc1	7.9µM	–	–	7.9µM	–	–
Cc1ccc(NC(=O)C(=O)NCC(c2cccnc2)N2CCc3ccccc3C2)cc1 (stereo unspecified)	–	–	·	–	·	–
Cc1ccc(NC(=O)/C(=C\c2ccc([N+](=O)[O-])cc2)NC(=O)c2ccccc2)cc1	–	–	–	–[0.0925 µM]	–	–
O=C(NCCCn1ccnc1)Nc1ccc(Cl)c(Cl)c1	?	–	–	–	–	39.8µM
CC(CCC#N)[N+](=O)[O-] (stereo unspecified)	·	·	·	·	–	·
Cc1ccc(-c2nnn(CC(=O)Nc3nnc(C(C)C)s3)n2)cc1	56µM	–	–	–	–	–
